Ba/F3 V617F tox = lowers viability of Ba/F3 cells expressing EpoR and JAK2V617F. ATP luminescence. 1.1% of 220,000 active. inhibition, % at 5.6 µM;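 active = inhibition above the campaign mean plus 3 SD over all tested compounds, cut at about 24% in these data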;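 also: cytokine-independent growth of Ba/F3 cells driven by EpoR plus mutant JAK2; 0% = DMSO-treated cells and 100% = JAK inhibitor I control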
IEC-6 cytotox = counter-screen for KLF5 inhibitors: cytotoxicity in IEC-6 cells; IEC-6 cytotoxicity, luminescence viability; 0.78% of 290,000 active; inhibition, % at 5 µM; in the data active = inhibition above about 22%;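 also: 0% = plate median of test compound wells and 100% = cytotoxic reference compound wells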
KLF5 inh = inhibitors of KLF5 expression | 0.23% of 290,000 active | AID 1700 | DLD-1 KLF5 promoter-luciferase reporter, luminescence | inhibition, % at 5 µM;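 active = inhibition above a per-plate limit of that plate's mean compound inhibition plus 3 SD, cut at about 60% in these data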;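 also: 0% = DMSO wells and 100% = LY294002 at 200 µM; higher means less KLF5 promoter-driven luciferase light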
BaF3 tox = counter-screen for JAK2V617F inhibitors: parental Ba/F3 viability inhibitors; CellTiter-Glo ATP luminescence; inhibition, % at 5.6 µM; 1.1% of 220,000 active; AID 1486;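 active = inhibition above a per-campaign cutoff, the mean inhibition of all tested compounds plus 3 SD, cut at about 27% in these data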;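 also: 0% = DMSO wells and 100% = JAK Inhibitor I control wells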
aSyn UTR inh = MLPCN primary screen, SNCA 5' untranslated region. alpha-synuclein 5'UTR reporter, inhibitor activity. inhibition, % (tested at 7.5 µM). 0.82% of 300,000 active; in the data active = inhibition above about 60%;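 also: H4 neuroglioblastoma cells stably carrying SNCA 5'UTR luciferase fusion; 0% = DMSO wells and 100% = positive control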
APP transl inh = APP translation inhibition. inhibition, % at 2 µM. SH-SY5Y APP 5'UTR-luciferase reporter, luminescence. AID 1285. 0.82% of 190,000 active;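 active = inhibition above a set limit, derived from the sample mean plus 3 SD, cut at about 45% in these data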
The depositor's hits bear a star. Compounds with a hit are over-represented: about 2.2% of the library has one in this group of screens.

For CCOc1cccc(/C=N/NC(=O)c2cccnc2)c1O the results were IEC-6 cytotox 11, KLF5 inh 94* and aSyn UTR inh 18.
CCOc1ccc2c(c1)OC(c1ccc(C)cc1)(C(F)(F)F)NC2=O (configuration not stated) was read as Ba/F3 V617F tox 58*, IEC-6 cytotox 42*, KLF5 inh -7, BaF3 tox 51*, aSyn UTR inh 96* and APP transl inh 95*.
`CCCCn1cnc2c(c(-c3ccccc3)c(-c3ccccc3)n2Cc2ccco2)c1=N` gave Ba/F3 V617F tox 6, IEC-6 cytotox -2, KLF5 inh 29, BaF3 tox -6 and aSyn UTR inh 31.
For CCOc1cc(/C=N\NC(=O)c2ccc(NC(=O)C(C)(C)C)cc2)ccc1OC(=O)c1ccc(OC)cc1 the results were Ba/F3 V617F tox -4, IEC-6 cytotox 2, KLF5 inh -28, BaF3 tox 1, aSyn UTR inh 12 and APP transl inh 94*.
For CCn1c(=O)c(C(=O)NCc2ccc(Cl)cc2)c(O)c2ccccc21 the results were IEC-6 cytotox 2, KLF5 inh -43 and aSyn UTR inh 31.
O=C(NNc1nc(-c2ccc(F)cc2)cs1)c1ccccc1 was read as Ba/F3 V617F tox 4, IEC-6 cytotox -1, KLF5 inh 2, BaF3 tox 10, aSyn UTR inh 90* and APP transl inh 6.
`O=C1CCC(C(=O)N2CCN(c3ccc(F)cc3)CC2)CN1CC1CCCCC1` (configuration not stated) gave IEC-6 cytotox 0, KLF5 inh -44 and aSyn UTR inh -19.
Screening CCCCn1c(CN2CCN(c3ccccc3)CC2)nc2c1c(=O)n(C)c(=O)n2C returned Ba/F3 V617F tox 23, IEC-6 cytotox 6, KLF5 inh -2, BaF3 tox 29*, aSyn UTR inh -31 and APP transl inh -3.
Screening COc1ccccc1-n1cnc2cc(NCc3cccs3)ccc21 returned Ba/F3 V617F tox 73*, IEC-6 cytotox 82*, KLF5 inh 26, BaF3 tox 73*, aSyn UTR inh inconclusive and APP transl inh 93*.
For CC[n+]1c(/C=C/N(C)c2ccccc2)oc2ccccc21 the results were Ba/F3 V617F tox 86*, IEC-6 cytotox 20, KLF5 inh 6, BaF3 tox 72*, aSyn UTR inh -13 and APP transl inh 2.
For Nc1nc(Sc2ccc(C(F)(F)F)cn2)n[nH]1 the results were Ba/F3 V617F tox 4, IEC-6 cytotox 8, KLF5 inh -4, BaF3 tox 4, aSyn UTR inh -15 and APP transl inh -4.
CC(C)c1nnc(NC(=O)c2nc(S(=O)(=O)Cc3ccc(F)cc3)ncc2Cl)s1 was read as IEC-6 cytotox 19, KLF5 inh 2 and aSyn UTR inh -43.
Cc1ccc(Cn2c(Sc3ncccn3)nc3c2c(=O)[nH]c(=O)n3C)cc1 was read as Ba/F3 V617F tox -1, IEC-6 cytotox -4, KLF5 inh -6, BaF3 tox 0, aSyn UTR inh 4 and APP transl inh 3.
`CC(=O)Nc1cccc(C(=O)/C=C/c2ccc(F)cc2)c1` gave Ba/F3 V617F tox -7, IEC-6 cytotox 3, KLF5 inh -2, BaF3 tox -1, aSyn UTR inh -103 and APP transl inh -25.
For O=C(OCCN1C(=O)c2cccc3c(N4CCOCC4)ccc(c23)C1=O)c1cc(Cl)cc(Cl)c1 the results were Ba/F3 V617F tox 2, IEC-6 cytotox -9, KLF5 inh -21, BaF3 tox 6 and APP transl inh 88*.
Screening COc1ccc(OCC(=O)NCc2ccc(Cl)cc2)cc1 returned IEC-6 cytotox -4, KLF5 inh -1 and aSyn UTR inh 3.
Screening COc1ccc(C(=O)N2CCn3c2nc2ccccc23)cc1 returned Ba/F3 V617F tox 0, IEC-6 cytotox 0, KLF5 inh -73, BaF3 tox 5, aSyn UTR inh -108 and APP transl inh -17.
Screening COC(=O)CCC(=O)c1oc2ccc(OC)cc2c1N returned Ba/F3 V617F tox -1, IEC-6 cytotox -1, KLF5 inh -117, BaF3 tox 3, aSyn UTR inh -62 and APP transl inh 64*.
Screening O=S(=O)(c1cc(Cl)ccc1Cl)N1CCc2ccccc21 returned IEC-6 cytotox 8, KLF5 inh -33 and aSyn UTR inh -6.

Screening data: PubChem BioAssay, several laboratories
